Results taken from PubChem BioAssay (NCI).
About 83,000 compounds went through this panel and 20% of them were active in at least one assay; those are over-represented in the sample as a whole.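 Cell lines were cultured in 96-well plates, exposed to a single compound concentration, and assessed for percent growth 48 hours later.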 Unmarked numbers belong to inactive results. The source made the active and inactive calls. How the source made its calls: active means growth percent below 10; inactive means the rest.

tested on: 786-0 renal; assay: NCI-60 one-dose screen, 48 h (100 = growth as untreated, 0 = no growth, -100 = all killed); conditions: 10 µM unless noted

Structure (SMILES) | growth
CC(C)CCC[C@@H](C)[C@H]1CC[C@H]2[C@@H](Nc3ccc(O)cc3)CCC[C@]12C | 109%
O=C(Nc1ccccc1)Nc1cccc(Oc2nnc(Cl)c3ccccc23)c1 | 38.2%
CCCCNC(=O)Oc1ccc2c(=O)c3sc4c(=O)c5ccccc5c(=O)c4c3c(=O)c2c1 | -37% (active)
COc1nc(N(C)O)nc(N(C)O)n1 | 8.76% (active)
N=c1sc(Cc2ccc(Cl)cc2)cn1CC(=O)c1ccc(F)cc1 | 86.5%
Cc1ccc(-c2cc(-c3ccccc3C)[nH]c(=O)c2C#N)s1 | 78.8%
O=C1/C(=C\c2c[nH]c3ccccc23)c2ccccc2N1c1c(Cl)cccc1Cl | -37.7% (active)
COc1ccc(C2C(c3nn[nH]n3)=C(N)Oc3c2ccc2ccccc32)cc1 (stereo not drawn) | 79.2%
CCCCCCCOc1c(OC)cc(C2CC(=O)Nc3c2c(C)nn3-c2nc3ccccc3[nH]2)cc1OC (stereo not drawn) | 4.68% (active)
Cc1c(C(=O)OC(=NC2CCCCC2)NC2CCCCC2)sc2c1c(=O)nc1c(C#N)n[nH]n12 | 92%
C[n+]1cccc(CC(=O)NO)c1 | 106%
c1c[nH]c(CNC2CCCCC2)c1 | 112%
N#C/C(=C\c1ccc(Br)cc1)n1nnc2cc(F)c(F)cc21 | 23.2%
CC1(C)CC[C@]2(C(=O)N3CCOCC3)CC[C@]3(C)C(=CC[C@@H]4[C@@]5(C)CC[C@H](OC(=O)c6cccnc6)C(C)(C)[C@@H]5CC[C@]43C)[C@@H]2C1 | 62.4%
O=C(c1ccccc1)c1c(/C=C/c2ccccc2)nc2ccccc2c1/C=C/c1ccc(Br)cc1 | 99.7%
O=C(COc1ccc(/C=C2\Oc3ccccc3C2=O)cc1)Nc1nc2c(s1)CCCC2 | 20%
Cc1ccc(Cl)c(NS(=O)(=O)c2ccc(-c3cnc(C4CC4)o3)cc2)c1 | 27.8%
Cc1ccc2nc(C)c(-c3nnc(SCc4ccc(C#N)cc4)o3)n2c1 | 72.2%
CC1=C(SCCC(=O)OC(C[Se]C2=C(C)C(=O)c3ccccc3C2=O)C(=O)NCCCCCC(=O)OCc2ccccc2)C(=O)c2ccccc2C1=O (stereo not drawn) | 40.1%

Structure (SMILES) | growth
NNC(=O)c1nc(N)n(-c2ccc(S(N)(=O)=O)cc2)n1 | 95.7%
Cn1c(=O)c2[nH]c(NN)nc2n(C)c1=O | 98.7%
O=C(/C=C/c1cccc(O)c1)c1cccc(-n2cc(-c3ccc4ccccc4c3)[nH]c2=O)c1 | -87.9% (active)
O=C(/C=C/c1ccco1)c1ccc(Nc2nc(Nc3ccc(F)cc3)nc(Nc3ccc(Cl)cc3)n2)cc1 | 84.4%
O=C1OC(c2nc3ccccc3s2)=C/C1=C\c1ccc(O)cc1 | 107%
COc1ccc(-c2c(N)n[nH]c2-c2ccc(Cl)cc2O)cc1OC | 86.6%
O=C(Nc1cccc(Cl)c1)c1cc(N=Nc2ccc([N+](=O)[O-])cc2Cl)ccc1O | 59.1%
CCN(CC)CCN1C(=O)c2c(c(C)c3c(oc4cc(O)ccc43)c2C)C1=O | -80.9% (active)
CNC(=O)c1cc(Oc2ccc3nc(Nc4ccc(Cl)c(C(F)(F)F)c4)ccc3c2)ccn1 | 85%
CCCc1cc2c(=O)c(C(=O)OC)c[nH]c2cc1N(CC)CC | 101%
COc1cc(/C=N/NC(=O)Cn2c(C(C)C)nc3ccccc32)ccc1O | 104%
COc1ccc(C(=O)COc2ccc(/C=C3\Oc4ccccc4C3=O)cc2)cc1 | 98.1%
CCN(CCNc1ccc(C)c2sc3ccccc3c(=O)c12)CC(C)(C)O | 70.4%
O=C(CSc1nnc(-c2ccc(NC(=O)c3cccnc3)cc2)o1)N[C@@H](Cc1ccc(O)cc1)C(=O)O | 99.6%
CN(C)c1ccc(/C=C/C(=O)c2cccc(Nc3nc(Nc4ccccc4)nc(Nc4ccccc4)n3)c2)cc1 | 88.2%
N#C/C(=C\c1ccc(-c2ccccc2F)o1)c1nc(-c2ccco2)cs1 | 104%
Cc1ccc(C(=O)CSc2nc(-c3ccc(Br)cc3)c(C#N)c(=O)[nH]2)cc1 | 98.7%
COc1ccc(-c2nc3sccn3c2-c2cc(-c3cc(OC)c(OC)c(OC)c3)on2)cc1 | 96.6%
c1ccc(-c2nc([P+](c3ccccc3)(c3ccccc3)c3ccccc3)c(N3CCOCC3)o2)cc1 | 27.3%
